# Screening data as filed in PubChem BioAssay.
# NALP1 yeast inh: NALP1 inhibition. inhibition, % at 10 µM. S. cerevisiae NALP1/ASC/caspase-1 growth, X-gal OD620, 72 h. actives 0.61% (n = 280,000); in the data active = inhibition mostly above about 24%, no sharp cut-off; inactive = mostly below about 32%
# tim10-1 inh: growth inhibitors of tim10-1 mutant yeast; S. cerevisiae tim10-1 ts strain growth, BacTiter-Glo, 24 h; inhibition, % at 20 µM; actives 2.2% (n = 330,000); AID 463190;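 active = inhibition of at least 40%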;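 note: mutant grown at 25 °C; 0% = DMSO wells with yeast and 100% = wells holding no yeast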
# TIM10 inh: growth inhibitors of TIM10 yeast strain; AID 463195; actives 1.4% (n = 330,000); S. cerevisiae TIM10 strain growth, BacTiter-Glo luminescence, 24 h; inhibition, % at 10 µM;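 active = inhibition of 40% or more at the single tested concentration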;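 note: wild-type TIM10 isogenic control strain grown at permissive 25 °C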
# tim23-1 inh: tim23-1 yeast growth inhibition. AID 463212. inhibition, % at 20 µM. actives 1.3% (n = 330,000). S. cerevisiae tim23-1 growth, BacTiter-Glo luminescence, 24 h;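 active = growth inhibition of the mutant yeast at or above 50%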;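 note: temperature-sensitive mutant grown at 25 °C; plate controls were DMSO-treated mutant yeast for no effect and medium wells lacking yeast for full effect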
# NLRP3 yeast inh: NALP3 inhibition in yeast; actives 0.39% (n = 330,000); inhibition, % at 10 µM; AID 2825; Yeast reconstituted NLRP3/ASC/caspase-1, beta-gal luminescence, 24 h;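 active = inhibition of 50% or more; inactive = inhibition below 50%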;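 note: plate controls were induced DMSO wells for no effect and uninduced yeast grown without galactose for full effect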
# V-ATPase pH: yeast V-ATPase proton transport regulation by pHLuorin; AID 504577; actives 0.37% (n = 350,000); S. cerevisiae, pHLuorin cytosolic pH fluorescence; response, % at 10 µM; in the data active = response mostly above about 7.3%, no sharp cut-off; inactive = mostly below about 5.4%; note: actives read high
# NALP3 yeast conf: confirmation of NALP3 inhibitors in yeast; shares compounds with NLRP3 yeast inh; yeast expressing human NALP3, luminescence; inhibition, % at 10 µM; actives 81% (n = 1,300); in the data active = inhibition above about 48%
# Casp1-ASC yeast: caspase-1-ASC yeast counter-screen hit; inhibition, % at 10 µM; shares compounds with NLRP3 yeast inh; actives 66% (n = 1,000); yeast expressing Caspase-1-ASC, luminescence counter screen
# NALP3 retest: confirmation retest of NALP3 inhibitors in yeast | inhibition, % at 10 µM | shares compounds with NLRP3 yeast inh | actives 53% (n = 1,000) | yeast expressing human NALP3, luminescence read-out
# tim10-1 conf: confirmation of tim10-1 mutant yeast growth inhibitors | inhibition, % at 20 µM | shares compounds with tim10-1 inh | AID 463213 | S. cerevisiae tim10-1 ts strain growth, BacTiter-Glo, 24 h | actives 56% (n = 7,400);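 active = inhibition of yeast growth at or above a set limit in either of two repeat tests at 20 µM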;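 note: tim10-1 mutant grown at permissive 25 °C to find synthetic lethal compounds; 0% = DMSO yeast wells and 100% = medium wells without yeast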
# tim10 confirm: TIM10 yeast growth inhibition, confirmed. shares compounds with TIM10 inh. inhibition, % at 10 µM. actives 63% (n = 4,600). S. cerevisiae tim10 strain growth, BacTiter-Glo luminescence, 24 h;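 active = inhibition of yeast growth at or above a set limit in either of two replicates at 10 µM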;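 note: this counterscreen used the strain with wild-type TIM10; 0% = yeast with DMSO and 100% = medium wells lacking yeast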
# * = called active by the depositor; / = no result given; + = active, no number. A selection: hits, their analogues and other compounds. The true share with any hit is near 4.2%. Cut-off read from the data, not from the text of the source, unless noted: active = inhibition above about 50%; inactive = the rest.
SMILES,NALP1 yeast inh,tim10-1 inh,TIM10 inh,tim23-1 inh,NLRP3 yeast inh,V-ATPase pH,NALP3 yeast conf,Casp1-ASC yeast,NALP3 retest,tim10-1 conf,others
Cc1nnc(SCCOc2ccccc2)s1,-3,-6,-5,14,35,2,/,/,/,/,
C/C(=N\NC(=O)c1ccc(Cl)c(Cl)c1)c1ccccn1,7,52*,23,49,53*,5,80*,/,/,47*,
COc1cc2c(cc1NC(=O)CSc1ccccc1)oc1ccccc12,20,13,14,10,11,-1,/,/,/,/,
CC1(C)Oc2ccc(C(=O)NC3CCCCC3)cc2N(CC#N)C1=O,1,-6,7,10,20,4,/,/,/,/,
S=C(c1ccc(-c2cccc(Cl)c2)o1)N1CCOCC1,18,32,15,20,0,8,/,/,/,/,
O=C1/C(=C/c2cccs2)SC(=S)N1c1cccc(O)c1,-3,41*,61*,47,81*,-3,88*,94*,88*,57*,tim10 confirm=61*
Cc1nn(C)c(C)c1S(=O)(=O)NC1CCCC1,-12,12,4,-3,-6,3,/,/,/,/,
O=C(c1csc2c1CCCC2)N1CCN(c2cccc(C(F)(F)F)c2)CC1,-7,56*,30,33,-110,1,5,/,/,33*,
O=C(Nc1ccccc1C(=O)NCc1ccccc1)c1ccccc1Br,30,15,16,34,2,-1,/,/,/,/,
O=C(Nc1ccc2c(c1)Cc1ccccc1-2)c1ccncc1,49,18,57*,43,53*,0,-16,/,/,/,tim10 confirm=4
Oc1ccc(Br)cc1-c1ccn[nH]1,39,38,25,23,14,0,/,/,/,/,
O=C(NC1CC1)C1CCN(S(=O)(=O)c2ccc(Cl)c([N+](=O)[O-])c2)CC1,/,-4,4,2,14,1,/,/,/,/,
CCCCCCCCCCCCCCCC(=O)OC(CC(=O)O)C[N+](C)(C)C (configuration not stated),/,64*,5,4,57*,5,45,67*,45,22,
COc1ccccc1NC(=O)c1cc(S(=O)(=O)N2CCCCCC2)ccc1F,20,12,9,15,2,-1,/,/,/,/,
Cc1ccccc1C(=O)Nc1scc(-c2ccc(Br)cc2)c1C(=O)O,/,22,53*,47,68*,4,77*,21,28,/,tim10 confirm=42*
COc1nnc(-c2ccc(C)c(S(N)(=O)=O)c2)c2ccccc12,3,-1,-2,1,5,-2,/,/,/,/,
CC(C)CNC(=O)C(=O)NCCC1CCCCN1S(=O)(=O)c1cccs1 (configuration not stated),/,-6,-16,2,-5,-3,/,/,/,/,
S=C(NCCSCc1ccc(Cl)c(Cl)c1)Nc1ccccc1,/,54*,45*,36,62*,1,71*,58*,39,28,tim10 confirm=-9
CCCOc1ncnc2c1[nH]c1ccccc12,-2,2,48*,34,74*,-3,88*,81*,76*,/,tim10 confirm=31*
Cc1ccc(C(=O)/C=C/Nc2ccccn2)cc1,/,3,43*,30,53*,4,20,/,/,/,tim10 confirm=30
O=C(Nc1cccc(Cl)c1)c1ccc2c(c1)OCCO2,23,50*,60*,50,78*,3,92*,86*,76*,40*,tim10 confirm=71*
CCN1/C(=C/c2ccc3cc(C)ccc3[n+]2CC)Sc2ccccc21,123*,65*,66*,35,56*,4,68*,100*,99*,45*,tim10 confirm=75*
Cc1c[nH]c(=O)c([N+](=O)[O-])c1,9,1,-13,9,11,-5,/,/,/,/,
COC(=O)c1cc(NC(=O)c2cccnc2)cc(C(=O)OC)c1,-1,13,7,16,-1,-2,/,/,/,/,
CCCCc1ccc(NC(=S)NCc2ccc(OC)cc2)cc1,-4,46*,34,25,50*,21,72*,55*,35,-16,
SMILES,NALP1 yeast inh,tim10-1 inh,TIM10 inh,tim23-1 inh,NLRP3 yeast inh,V-ATPase pH,NALP3 yeast conf,Casp1-ASC yeast,NALP3 retest,tim10-1 conf,others
COc1cccc(N(C(=O)CNC(=O)c2ccco2)C(C(=O)NC2CCCC2)c2cccnc2)c1 (configuration not stated),5,-17,11,7,12,0,/,/,/,/,
CCN1/C(=C/C=C/c2oc3ccc(-c4ccccc4)cc3[n+]2CC)Oc2ccc(-c3ccccc3)cc21,51*,61*,63*,-54,67*,+,68*,22,43,-6,tim10 confirm=42*
O=C(CCl)Oc1ccc2occ(C(=O)c3cccs3)c2c1,-3,17,61*,-20,73*,0,86*,/,/,/,tim10 confirm=41*
Cn1c(/C=N/Nc2nc3ccccc3[nH]2)nc2ccccc21,-14,41*,23,46,51*,1,74*,9,22,24,
Fc1ccc(CSc2nnc(-c3ccccn3)o2)cc1,8,-3,-3,21,24,0,/,/,/,/,
COc1cccc2cc(-c3nc4ccccc4[nH]3)c(=O)oc12,11,-31,54*,14,57*,0,54*,29,26,/,tim10 confirm=36*
On1onc2c3cc(-c4ccccc4)nc3ccc21,-1,36,61*,24,51*,1,72*,/,/,/,tim10 confirm=53*
C[C@@H]1CN([C@@H](C)CO)C(=O)CCCn2nncc2CO[C@H]1CN(C)S(=O)(=O)c1ccc(-n2cccn2)cc1,/,/,/,/,/,-1,/,/,/,/,
C/C(=N/NC(=O)c1ccc(C(C)(C)C)cc1)c1ccccn1,/,47*,4,41,66*,0,55*,83*,79*,15,
O=C(O)CCC(=O)N1CCC(n2nnc3cc(C(F)(F)F)ccc32)CC1,/,-5,6,3,-1,1,/,/,/,/,
CNC(=O)c1nnsc1S(=O)(=O)c1ccc(Cl)cc1,90*,58*,23,32,59*,-1,67*,65*,47,47*,
N/C(=N\N=C/c1ccc(F)cc1)N/N=C\c1ccc(F)cc1,-10,44*,30,49,64*,2,76*,70*,65*,-72,
CCc1cc(=O)oc2cc(OCC(=O)NC3CC(C)(C)NC(C)(C)C3)ccc12,11,8,-8,-1,18,2,/,/,/,/,
